# “And” between values parts separate entries of the source, which are not always exact repeats. Equal values may be shown once. Results filed as inconclusive are left out. A number with no mark means an inactive call. Calls come from the whole dose curve; as a rule, active = well fitted inhibition curve with a large enough effect; inconclusive = small, poorly fitted or top-dose-only effect; inactive = flat fitted curve, though single readings scatter. Where a SMILES comes first, the peptide text is derived from it. Bridges are numbered along the chain shown (N, C = ends). [ ]: non-standard residue; d: D form. The star is where a group is joined. ξ: configuration not given here. d(aThr) = C[C@@H](O)[C@@H](N)C(=O)O; ξThr(3R) = C[C@@H](O)C(N)C(=O)O; X3 = CC[C@@H](C)CCCCC(=O)*; dDab = NCC[C@@H](N)C(=O)O
# Test system: KB-3-1
# Test: Cytotoxic Profiling of Annotated Libraries Using Quantitative High-Throughput Screening (AID 1296008); note: nearly all actives have a fitted effect of over 60% in size
# Conditions: Five cell lines viability, CellTiter-Glo ATP luminescence, 48-72 h; max response: active compounds read low
# In short: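 Cytotoxicity was measured as CellTiter-Glo ATP luminescence, read after 10 min at room temperature. Compound treatment of the cells lasted 48 or 72 hr at 37 degrees Celsius in a qHTS format.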
# % is set by controls: 0 for no effect and ±100 for the full control effect.
row,Structure (SMILES),max response
1,CC(C)C[C@@H](NC(=O)[C@@H](O)[C@H](N)Cc1ccccc1)C(=O)O,11%
2,CC[C@@H](C)CCCCC(=O)N[C@H](CCN)C(=O)N[C@@H](C(=O)N[C@H](CCN)C(=O)N[C@@H]1CCNC(=O)C([C@@H](C)O)NC(=O)[C@@H](CCN)NC(=O)[C@@H](CCN)NC(=O)[C@@H](CC(C)C)NC(=O)[C@@H](Cc2ccccc2)NC(=O)[C@@H](CCN)NC1=O)[C@@H](C)O (stereo partly drawn) (X3-[dDab][d(aThr)][dDab][dDab][dDab][dF][dL][dDab][dDab][ξThr(3R)]; lactam 4-C),15.7%
3,C[C@H](CCC(=O)O)[C@H]1CC[C@H]2[C@@H]3[C@H](O)C[C@@H]4C[C@H](O)CC[C@]4(C)[C@H]3C[C@H](O)[C@]12C,1.07%
4,Cc1c(N)nc([C@H](CC(N)=O)NC[C@H](N)C(N)=O)nc1C(=O)N[C@H](C(=O)N[C@H](C)[C@@H](O)[C@H](C)C(=O)N[C@H](C(=O)NCCc1nc(-c2nc(C(=O)NCCCCN=C(N)N)cs2)cs1)[C@@H](C)O)[C@@H](O[C@@H]1O[C@@H](CO)[C@@H](O)[C@H](O)[C@@H]1O[C@H]1O[C@H](CO)[C@@H](O)[C@H](OC(N)=O)[C@@H]1O)c1cnc[nH]1,-6.52% and -5.98%
5,CC(=O)[C@@]1(O)CC[C@H]2[C@@H]3C=C(Cl)C4=CC(=O)[C@@H]5C[C@@H]5[C@]4(C)[C@H]3CC[C@@]21C,1.37%
6,COc1ccc(C[C@H](C)NC[C@@H](O)c2ccc(O)c(NC=O)c2)cc1,5.8%
